What all share (experiment): DAPPL (digital affinity profiling via proximity ligation, sequencing); 10 mM Tris-HCl pH 7.5, 50 mM NaCl, 1 mM DTT, 4% glycerol, room temperature, 30 min; GST-TFs on glutathione beads, 16-mer random dsDNA library, 0.1% formaldehyde crosslink after washing; high values mean tight binding
In assay [1] the target is T1, FLI1 (Homo sapiens, UniProt Q01543 1-452).
T1 sequence: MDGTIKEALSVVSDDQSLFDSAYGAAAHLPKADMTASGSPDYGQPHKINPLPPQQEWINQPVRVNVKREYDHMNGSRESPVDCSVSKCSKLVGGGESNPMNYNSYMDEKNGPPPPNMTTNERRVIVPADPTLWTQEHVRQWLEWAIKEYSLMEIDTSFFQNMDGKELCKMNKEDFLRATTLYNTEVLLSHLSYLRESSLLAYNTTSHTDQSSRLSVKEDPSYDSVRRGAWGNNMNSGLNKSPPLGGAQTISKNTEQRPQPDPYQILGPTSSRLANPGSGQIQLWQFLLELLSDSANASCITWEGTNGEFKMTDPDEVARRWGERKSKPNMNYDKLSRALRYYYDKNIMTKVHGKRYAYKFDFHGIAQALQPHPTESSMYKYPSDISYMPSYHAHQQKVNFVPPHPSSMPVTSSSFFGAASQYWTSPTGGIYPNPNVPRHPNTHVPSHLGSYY
As to conditions: protein: recombinant; tags: N-terminal GST; dsDNA, one strand shown. The gist of the method:
(§1)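 The binding signal reported is, for every hexamer, its read frequency for a factor over its read frequency for the tag-only sample. Reads came from pools of yeast-expressed, GST-fused human transcription factors on glutathione beads, barcoded with DNA and mixed with that sample, which were incubated with 200 nmole of a random double-stranded 16-mer DNA library in Tris/NaCl/DTT/glycerol buffer at room temperature for 30 min. After washing, the pools were crosslinked with 0.1% formaldehyde, proximity-ligated with BsaI/T4 ligase for 1 h at 37 °C, PCR-amplified and sequenced on an Illumina NextSeq500.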

Assay [2] concerns the target T2, ELK1 (Homo sapiens, UniProt P19419 1-428).
T2 sequence: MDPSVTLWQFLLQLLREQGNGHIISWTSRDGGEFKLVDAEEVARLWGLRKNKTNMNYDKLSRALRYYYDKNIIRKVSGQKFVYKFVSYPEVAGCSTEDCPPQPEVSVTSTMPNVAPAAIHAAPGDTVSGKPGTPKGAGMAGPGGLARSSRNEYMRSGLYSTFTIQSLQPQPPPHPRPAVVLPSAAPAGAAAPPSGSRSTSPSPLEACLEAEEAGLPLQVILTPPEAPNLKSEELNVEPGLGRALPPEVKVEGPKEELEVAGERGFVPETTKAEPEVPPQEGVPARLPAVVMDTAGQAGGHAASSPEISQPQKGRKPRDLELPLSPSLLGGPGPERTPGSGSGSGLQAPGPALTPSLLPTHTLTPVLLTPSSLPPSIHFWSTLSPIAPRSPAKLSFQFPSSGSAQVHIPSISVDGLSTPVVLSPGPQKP
The settings on record: protein: recombinant; tags: N-terminal GST; dsDNA, one strand shown. The gist of the method: as §1

Assay [3] deals with T3, GABPA (Homo sapiens, UniProt Q06546 1-454).
T3 sequence: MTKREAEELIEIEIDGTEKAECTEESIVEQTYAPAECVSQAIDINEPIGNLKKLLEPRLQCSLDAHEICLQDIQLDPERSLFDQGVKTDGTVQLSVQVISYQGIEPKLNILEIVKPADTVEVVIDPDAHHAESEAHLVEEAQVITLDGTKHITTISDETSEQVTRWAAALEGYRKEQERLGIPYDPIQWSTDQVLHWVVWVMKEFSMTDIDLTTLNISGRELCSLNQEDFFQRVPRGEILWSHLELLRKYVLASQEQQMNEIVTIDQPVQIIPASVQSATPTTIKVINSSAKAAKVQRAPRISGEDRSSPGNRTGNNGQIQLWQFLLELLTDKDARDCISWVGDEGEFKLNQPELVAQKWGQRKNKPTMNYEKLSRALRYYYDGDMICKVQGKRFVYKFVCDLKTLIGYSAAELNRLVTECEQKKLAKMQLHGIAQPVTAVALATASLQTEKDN
The settings on record: protein: recombinant; tags: N-terminal GST; dsDNA, one strand shown. Summed up: as §1

The target in assay [4] is T4, ERG (Homo sapiens, UniProt P11308 1-479).
T4 sequence: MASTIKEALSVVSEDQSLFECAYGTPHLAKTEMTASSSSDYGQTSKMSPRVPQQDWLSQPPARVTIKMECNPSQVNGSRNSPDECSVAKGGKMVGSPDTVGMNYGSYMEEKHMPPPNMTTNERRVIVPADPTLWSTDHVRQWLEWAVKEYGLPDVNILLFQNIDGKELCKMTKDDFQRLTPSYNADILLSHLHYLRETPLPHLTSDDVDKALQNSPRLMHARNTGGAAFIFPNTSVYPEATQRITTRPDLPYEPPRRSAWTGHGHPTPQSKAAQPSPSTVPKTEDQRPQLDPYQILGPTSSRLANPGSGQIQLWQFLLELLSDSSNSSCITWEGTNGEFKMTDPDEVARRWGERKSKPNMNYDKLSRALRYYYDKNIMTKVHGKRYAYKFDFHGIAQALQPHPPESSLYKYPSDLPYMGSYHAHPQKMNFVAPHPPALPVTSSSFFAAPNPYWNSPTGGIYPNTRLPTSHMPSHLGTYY
As to conditions: protein: recombinant; tags: N-terminal GST; dsDNA, one strand shown. The gist of the method: as §1

The target of assay [5] is ELF1 (Homo sapiens, UniProt P32519 1-619). As to conditions: protein: recombinant; tags: N-terminal GST; dsDNA, one strand shown. Summed up:
as §1

The target in assay [6] is T5, EHF (Homo sapiens, UniProt Q9NZC4 1-300).
T5 sequence: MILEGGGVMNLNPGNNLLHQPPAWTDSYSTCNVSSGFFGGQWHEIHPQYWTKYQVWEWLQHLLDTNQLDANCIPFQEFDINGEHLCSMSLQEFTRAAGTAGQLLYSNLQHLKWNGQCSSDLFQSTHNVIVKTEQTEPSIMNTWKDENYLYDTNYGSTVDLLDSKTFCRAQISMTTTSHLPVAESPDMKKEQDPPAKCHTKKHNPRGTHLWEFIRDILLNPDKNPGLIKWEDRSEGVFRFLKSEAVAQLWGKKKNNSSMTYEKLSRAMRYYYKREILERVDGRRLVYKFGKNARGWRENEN
The settings on record: protein: recombinant; tags: N-terminal GST; dsDNA, one strand shown. The gist of the method:
as §1

Assay [7] addresses SPI1 (Homo sapiens, UniProt P17947 1-270). As to conditions: protein: recombinant; tags: N-terminal GST; dsDNA, one strand shown. Summed up: as §1
Assay [8] has as its target SPIB (Homo sapiens, UniProt Q01892 1-262). The settings on record: protein: recombinant; tags: N-terminal GST; dsDNA, one strand shown. The gist of the method: as §1
The target of assay [9] is T6, ELK3 (Homo sapiens, UniProt P41970 1-407).
T6 sequence: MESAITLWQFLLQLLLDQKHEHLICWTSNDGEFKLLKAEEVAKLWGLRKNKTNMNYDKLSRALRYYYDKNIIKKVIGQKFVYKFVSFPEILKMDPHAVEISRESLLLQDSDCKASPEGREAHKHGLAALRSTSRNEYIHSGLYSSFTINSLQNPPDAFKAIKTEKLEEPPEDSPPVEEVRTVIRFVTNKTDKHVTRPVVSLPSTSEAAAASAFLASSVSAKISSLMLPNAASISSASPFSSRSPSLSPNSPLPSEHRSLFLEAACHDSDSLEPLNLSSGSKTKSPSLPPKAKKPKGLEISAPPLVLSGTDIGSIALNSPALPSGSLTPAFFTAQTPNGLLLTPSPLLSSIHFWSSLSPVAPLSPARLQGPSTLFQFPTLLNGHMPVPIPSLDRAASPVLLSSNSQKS
The settings on record: protein: recombinant; tags: N-terminal GST; dsDNA, one strand shown. The gist of the method: as §1

Assay [10] concerns the target T7, FEV (Homo sapiens, UniProt Q99581 1-238).
T7 sequence: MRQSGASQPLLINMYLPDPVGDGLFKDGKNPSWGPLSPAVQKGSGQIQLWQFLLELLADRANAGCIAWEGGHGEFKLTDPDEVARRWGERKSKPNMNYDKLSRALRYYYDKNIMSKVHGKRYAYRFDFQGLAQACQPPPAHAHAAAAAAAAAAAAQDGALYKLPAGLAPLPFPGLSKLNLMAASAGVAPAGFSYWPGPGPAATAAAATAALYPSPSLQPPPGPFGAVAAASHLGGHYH
As to conditions: protein: recombinant; tags: N-terminal GST; dsDNA, one strand shown. The gist of the method: as §1

Assay [11] deals with ETV5 (Homo sapiens, UniProt P41161 1-510). As to conditions: protein: recombinant; tags: N-terminal GST; dsDNA, one strand shown. The gist of the method: as §1
Sequence of ETV5 (P41161 whole entry): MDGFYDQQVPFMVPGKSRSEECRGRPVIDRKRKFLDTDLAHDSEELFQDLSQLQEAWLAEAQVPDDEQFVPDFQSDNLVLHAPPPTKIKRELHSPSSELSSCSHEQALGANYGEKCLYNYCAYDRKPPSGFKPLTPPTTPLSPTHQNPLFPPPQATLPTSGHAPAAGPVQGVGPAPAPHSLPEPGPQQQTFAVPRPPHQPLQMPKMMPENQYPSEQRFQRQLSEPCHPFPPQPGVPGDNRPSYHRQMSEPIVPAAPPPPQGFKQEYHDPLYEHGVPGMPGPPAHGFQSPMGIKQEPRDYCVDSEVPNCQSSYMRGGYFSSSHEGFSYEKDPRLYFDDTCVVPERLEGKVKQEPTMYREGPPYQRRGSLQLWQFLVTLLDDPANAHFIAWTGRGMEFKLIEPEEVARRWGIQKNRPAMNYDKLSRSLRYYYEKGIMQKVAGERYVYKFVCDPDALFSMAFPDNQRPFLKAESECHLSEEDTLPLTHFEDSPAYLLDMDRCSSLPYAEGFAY
The target in assay [12] is HSF1 (Homo sapiens, UniProt Q00613 1-529). The settings on record: protein: recombinant; tags: N-terminal GST; chain copies: 3; dsDNA, one strand shown. Summed up: as §1
Sequence of HSF1 (Q00613 whole entry): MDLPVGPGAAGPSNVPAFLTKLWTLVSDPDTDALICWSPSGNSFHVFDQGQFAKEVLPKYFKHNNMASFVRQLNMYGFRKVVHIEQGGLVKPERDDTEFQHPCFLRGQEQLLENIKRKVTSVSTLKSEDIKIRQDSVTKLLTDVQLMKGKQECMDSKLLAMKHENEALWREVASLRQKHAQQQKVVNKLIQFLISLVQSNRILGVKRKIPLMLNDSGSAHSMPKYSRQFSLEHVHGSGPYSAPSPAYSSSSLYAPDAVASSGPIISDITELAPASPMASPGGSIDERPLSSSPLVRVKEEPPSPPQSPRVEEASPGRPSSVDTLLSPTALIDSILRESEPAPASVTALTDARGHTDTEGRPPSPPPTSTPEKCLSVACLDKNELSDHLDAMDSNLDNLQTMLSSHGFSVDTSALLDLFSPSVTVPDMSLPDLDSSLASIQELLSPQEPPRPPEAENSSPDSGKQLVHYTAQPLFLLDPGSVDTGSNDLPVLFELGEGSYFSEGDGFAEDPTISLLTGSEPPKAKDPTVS
In assay [13] the target is T8, SPIC (Homo sapiens, UniProt Q8N5J4 1-248).
T8 sequence: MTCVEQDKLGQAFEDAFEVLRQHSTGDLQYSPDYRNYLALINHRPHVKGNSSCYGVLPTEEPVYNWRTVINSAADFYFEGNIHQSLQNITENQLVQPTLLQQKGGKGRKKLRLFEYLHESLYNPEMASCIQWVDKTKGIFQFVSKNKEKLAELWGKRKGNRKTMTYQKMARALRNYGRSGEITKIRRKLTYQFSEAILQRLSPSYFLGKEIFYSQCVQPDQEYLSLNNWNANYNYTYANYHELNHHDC
As to conditions: protein: recombinant; tags: N-terminal GST; dsDNA, one strand shown. The gist of the method: as §1

Assay [14] concerns the target ELF4 (Homo sapiens, UniProt Q99607 1-663). As to conditions: protein: recombinant; tags: N-terminal GST; dsDNA, one strand shown. Summed up: as §1
Assay [15] concerns the target T9, ELK4 (Homo sapiens, UniProt P28324-2 1-405).
T9 sequence: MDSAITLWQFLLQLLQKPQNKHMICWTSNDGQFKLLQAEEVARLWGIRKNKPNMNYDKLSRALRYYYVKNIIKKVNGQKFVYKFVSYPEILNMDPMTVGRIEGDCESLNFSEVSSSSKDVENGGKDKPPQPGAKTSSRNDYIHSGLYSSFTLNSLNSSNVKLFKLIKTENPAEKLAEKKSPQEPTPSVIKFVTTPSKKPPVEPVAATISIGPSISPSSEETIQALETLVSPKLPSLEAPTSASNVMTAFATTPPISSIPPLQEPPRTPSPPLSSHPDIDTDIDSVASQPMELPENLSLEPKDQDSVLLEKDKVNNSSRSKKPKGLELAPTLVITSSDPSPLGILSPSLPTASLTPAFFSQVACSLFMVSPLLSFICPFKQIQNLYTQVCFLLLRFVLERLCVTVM
The settings on record: protein: recombinant; tags: N-terminal GST; dsDNA, one strand shown. The gist of the method: as §1

The target in assay [16] is T10, ETV2 (Homo sapiens, UniProt O00321 1-342).
T10 sequence: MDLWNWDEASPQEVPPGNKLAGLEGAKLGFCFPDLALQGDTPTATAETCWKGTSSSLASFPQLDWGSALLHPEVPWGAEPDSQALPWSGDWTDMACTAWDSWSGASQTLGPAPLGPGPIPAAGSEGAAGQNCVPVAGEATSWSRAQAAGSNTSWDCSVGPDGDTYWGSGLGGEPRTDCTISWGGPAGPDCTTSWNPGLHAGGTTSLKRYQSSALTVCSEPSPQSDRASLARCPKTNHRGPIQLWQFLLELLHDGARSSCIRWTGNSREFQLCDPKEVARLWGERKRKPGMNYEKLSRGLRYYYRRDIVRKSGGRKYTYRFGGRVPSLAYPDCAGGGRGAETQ
As to conditions: protein: recombinant; tags: N-terminal GST; dsDNA, one strand shown. Summed up:
as §1

For assay [17], the target named is T11, ELF3 (Homo sapiens, UniProt P78545 1-371).
T11 sequence: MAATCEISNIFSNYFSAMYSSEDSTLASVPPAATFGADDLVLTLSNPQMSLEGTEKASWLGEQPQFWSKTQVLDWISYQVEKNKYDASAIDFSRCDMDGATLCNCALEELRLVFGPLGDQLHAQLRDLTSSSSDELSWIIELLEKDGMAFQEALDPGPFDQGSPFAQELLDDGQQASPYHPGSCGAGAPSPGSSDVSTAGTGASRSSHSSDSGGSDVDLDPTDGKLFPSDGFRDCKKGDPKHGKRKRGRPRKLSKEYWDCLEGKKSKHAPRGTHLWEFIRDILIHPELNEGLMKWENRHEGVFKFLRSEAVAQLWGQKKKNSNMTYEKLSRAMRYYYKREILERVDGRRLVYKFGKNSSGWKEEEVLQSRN
The settings on record: protein: recombinant; tags: N-terminal GST; dsDNA, one strand shown. The gist of the method:
as §1

Assay [18] deals with CRX (Homo sapiens, UniProt O43186 1-299). The settings on record: protein: recombinant; tags: N-terminal GST; dsDNA, one strand shown. Summed up:
as §1

Assay [19] concerns the target ETV1 (Homo sapiens, UniProt P50549 1-477). The settings on record: protein: recombinant; tags: N-terminal GST; dsDNA, one strand shown. Summed up:
as §1

Data on one sequence can be found in article PMC7862700, “An all-to-all approach to the identification of sequence-specific readers for epigenetic DNA modifications on cytosine”.

Sequence of ELF4 (Q99607 whole entry): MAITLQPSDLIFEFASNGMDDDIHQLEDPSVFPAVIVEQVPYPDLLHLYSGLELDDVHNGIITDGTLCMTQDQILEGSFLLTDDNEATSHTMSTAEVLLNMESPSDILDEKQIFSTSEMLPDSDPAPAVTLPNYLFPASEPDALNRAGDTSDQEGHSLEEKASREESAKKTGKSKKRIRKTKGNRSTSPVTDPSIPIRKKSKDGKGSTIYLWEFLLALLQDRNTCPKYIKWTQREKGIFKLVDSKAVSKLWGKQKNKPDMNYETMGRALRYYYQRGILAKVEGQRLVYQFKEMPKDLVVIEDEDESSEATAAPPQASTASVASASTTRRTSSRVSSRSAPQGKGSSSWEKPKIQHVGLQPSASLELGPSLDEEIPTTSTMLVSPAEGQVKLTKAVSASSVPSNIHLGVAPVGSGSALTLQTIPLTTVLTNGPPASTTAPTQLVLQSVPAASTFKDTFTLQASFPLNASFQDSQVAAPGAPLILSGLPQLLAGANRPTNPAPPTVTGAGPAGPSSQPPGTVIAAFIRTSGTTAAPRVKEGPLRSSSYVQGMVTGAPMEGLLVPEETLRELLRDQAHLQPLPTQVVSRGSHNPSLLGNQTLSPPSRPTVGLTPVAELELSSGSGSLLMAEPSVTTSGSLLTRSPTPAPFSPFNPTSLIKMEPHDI
Sequence of CRX (O43186 whole entry): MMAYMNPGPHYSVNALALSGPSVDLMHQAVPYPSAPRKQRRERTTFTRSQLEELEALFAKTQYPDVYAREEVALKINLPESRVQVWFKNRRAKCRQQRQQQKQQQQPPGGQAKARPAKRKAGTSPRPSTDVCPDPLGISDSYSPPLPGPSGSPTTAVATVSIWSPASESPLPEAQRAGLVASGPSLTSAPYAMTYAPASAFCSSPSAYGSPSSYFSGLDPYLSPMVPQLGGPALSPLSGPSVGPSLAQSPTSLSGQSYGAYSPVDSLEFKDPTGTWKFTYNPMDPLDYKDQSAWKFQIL
Sequence of ETV1 (P50549 whole entry): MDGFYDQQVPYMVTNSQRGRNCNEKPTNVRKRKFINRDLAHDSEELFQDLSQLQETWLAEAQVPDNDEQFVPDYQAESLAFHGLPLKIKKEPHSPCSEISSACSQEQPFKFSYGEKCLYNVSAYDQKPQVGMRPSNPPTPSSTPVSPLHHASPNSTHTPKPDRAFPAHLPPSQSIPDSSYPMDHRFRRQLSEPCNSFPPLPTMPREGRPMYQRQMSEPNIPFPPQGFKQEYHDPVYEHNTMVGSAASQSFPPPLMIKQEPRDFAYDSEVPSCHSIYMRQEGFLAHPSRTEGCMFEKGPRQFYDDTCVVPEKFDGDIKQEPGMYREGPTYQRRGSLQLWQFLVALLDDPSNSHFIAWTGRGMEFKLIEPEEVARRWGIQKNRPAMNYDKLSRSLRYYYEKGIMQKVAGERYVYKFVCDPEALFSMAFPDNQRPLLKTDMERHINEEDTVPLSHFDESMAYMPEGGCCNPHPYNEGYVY
Sequence of ELF1 (P32519 whole entry): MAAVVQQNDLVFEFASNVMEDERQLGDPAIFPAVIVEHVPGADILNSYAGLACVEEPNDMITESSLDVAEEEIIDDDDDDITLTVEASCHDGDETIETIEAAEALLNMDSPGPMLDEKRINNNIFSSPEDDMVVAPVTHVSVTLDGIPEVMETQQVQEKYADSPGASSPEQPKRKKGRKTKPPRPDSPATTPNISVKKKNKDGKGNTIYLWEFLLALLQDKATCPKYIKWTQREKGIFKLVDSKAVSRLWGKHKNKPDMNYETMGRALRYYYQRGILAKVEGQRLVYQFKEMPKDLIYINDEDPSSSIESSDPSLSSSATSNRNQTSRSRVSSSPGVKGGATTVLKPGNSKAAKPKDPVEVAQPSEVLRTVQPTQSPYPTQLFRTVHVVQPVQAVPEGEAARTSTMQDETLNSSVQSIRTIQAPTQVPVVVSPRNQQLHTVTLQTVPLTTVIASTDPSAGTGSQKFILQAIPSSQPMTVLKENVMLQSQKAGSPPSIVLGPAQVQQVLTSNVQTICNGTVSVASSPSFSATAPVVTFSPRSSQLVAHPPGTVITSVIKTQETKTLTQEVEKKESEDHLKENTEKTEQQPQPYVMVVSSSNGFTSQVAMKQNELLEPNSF
Sequence of SPIB (Q01892 whole entry): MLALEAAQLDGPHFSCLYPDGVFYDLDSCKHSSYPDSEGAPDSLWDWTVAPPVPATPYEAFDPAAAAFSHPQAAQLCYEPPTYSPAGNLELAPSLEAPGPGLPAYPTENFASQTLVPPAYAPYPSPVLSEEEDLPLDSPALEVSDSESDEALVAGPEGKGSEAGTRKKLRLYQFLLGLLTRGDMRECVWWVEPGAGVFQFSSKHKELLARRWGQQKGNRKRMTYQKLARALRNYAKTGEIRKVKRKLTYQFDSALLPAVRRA

For the sequence CCTCTC, the binding signal was 1.51 fold enrichment (6-mer frequency, TF over GST control) in assay [1]; 1.39 fold enrichment (6-mer frequency, TF over GST control) in [2]; 1.37 fold enrichment (6-mer frequency, TF over GST control) in assay [3]; 1.37 fold enrichment (6-mer frequency, TF over GST control) in assay [4]; 1.43 fold enrichment (6-mer frequency, TF over GST control) in assay [5]; 1.34 fold enrichment (6-mer frequency, TF over GST control) in assay [6]. Moreover, the binding signal was 1.39 fold enrichment (6-mer frequency, TF over GST control) in assay [7]; 1.44 fold enrichment (6-mer frequency, TF over GST control) in [8]; 1.44 fold enrichment (6-mer frequency, TF over GST control) in [9]; 1.36 fold enrichment (6-mer frequency, TF over GST control) in assay [10]; 1.34 fold enrichment (6-mer frequency, TF over GST control) in assay [11]; 1.23 fold enrichment (6-mer frequency, TF over GST control) in assay [12]. For the same sequence, the binding signal in assay [13] was 1.46 fold enrichment (6-mer frequency, TF over GST control); in assay [14] it was 1.48 fold enrichment (6-mer frequency, TF over GST control); in [15] it was 1.36 fold enrichment (6-mer frequency, TF over GST control); in [16] it was 1.44 fold enrichment (6-mer frequency, TF over GST control); in [17], 1.5 fold enrichment (6-mer frequency, TF over GST control); in assay [18], 1.16 fold enrichment (6-mer frequency, TF over GST control). Besides, the binding signal in [19] is 1.42 fold enrichment (6-mer frequency, TF over GST control).
